NLRP3 yeast inh = NALP3 inflammasome inhibitors in reconstituted yeast, primary screen, luminescence, uHTS. 0.39% of 330,000 active. Yeast reconstituted NLRP3/ASC/caspase-1, beta-gal luminescence, 24 h. inhibition, % at 10 µM. AID 2825, 2010;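 active = inhibition of 50% or more; inactive = inhibition below 50%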;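 also: plate controls were induced DMSO wells for no effect and uninduced yeast grown without galactose for full effect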
tim10-1 inh = growth inhibitors of tim10-1 mutant yeast, primary screen, luminescence, uHTS | S. cerevisiae tim10-1 ts strain growth, BacTiter-Glo, 24 h | inhibition, % at 20 µM | 2.2% of 330,000 active | AID 463190, 2010;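 active = inhibition of at least 40%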;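 also: mutant grown at 25 °C; 0% = DMSO wells with yeast and 100% = wells holding no yeast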
TIM10 inh = growth inhibitors of isogenic TIM10 control yeast, primary screen, counter-screen for tim10-1 yeast inhibitor project, luminescence, uHTS; S. cerevisiae TIM10 strain growth, BacTiter-Glo luminescence, 24 h; inhibition, % at 10 µM; 1.4% of 330,000 active;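 active = inhibition of 40% or more at the single tested concentration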;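 also: wild-type TIM10 isogenic control strain grown at permissive 25 °C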
tim23-1 inh = growth inhibitors of tim23-1 mutant yeast, primary screen, luminescence, uHTS | AID 463212, 2010 | inhibition, % at 20 µM | 1.3% of 330,000 active | S. cerevisiae tim23-1 growth, BacTiter-Glo luminescence, 24 h;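 active = growth inhibition of the mutant yeast at or above 50%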;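 also: temperature-sensitive mutant grown at 25 °C; plate controls were DMSO-treated mutant yeast for no effect and medium wells lacking yeast for full effect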
PfHsp90 yeast 2 = growth inhibition of PfHsp90-expressing yeast, primary screen, antimalarial PfHsp90 inhibitor project, S. cerevisiae, BacTiter-Glo luminescence, single point, set 2; 0.32% of 310,000 active; BacTiter-Glo ATP, 48 h; yeast lacking PDR1 and PDR3 efflux regulators; inhibition, % at 9.4 µM;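 active = every replicate shows inhibition above about 80%, whatever the replicate mean, limit read from the data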;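 also: 0% = DMSO neutral controls and 100% = 20 µM radicicol positive controls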
NALP1 yeast inh = NALP1 inflammasome inhibitors in reconstituted yeast, colorimetric, S. cerevisiae, triplicate retest; 0.61% of 280,000 active; AID 2071, 2009; inhibition, % at 10 µM; S. cerevisiae NALP1/ASC/caspase-1 growth, X-gal OD620, 72 h; in the data active = inhibition mostly above about 24%, no sharp cut-off; inactive = mostly below about 32%
tim10-1 confirm = growth inhibitors of tim10-1 mutant yeast, confirmation, single concentration, luminescence, S. cerevisiae; shares compounds with tim10-1 inh; S. cerevisiae tim10-1 ts strain growth, BacTiter-Glo, 24 h; inhibition, % at 20 µM; 56% of 7,400 active; AID 463213, 2010;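 active = inhibition of yeast growth at or above a set limit in either of two repeat tests at 20 µM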;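 also: tim10-1 mutant grown at permissive 25 °C to find synthetic lethal compounds; 0% = DMSO yeast wells and 100% = medium wells without yeast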
TIM10 conf = growth inhibitors of wild-type TIM10 yeast, confirmation, counter-screen for tim10-1 synthetic lethality project, single concentration, luminescence, S. cerevisiae; inhibition, % at 10 µM; 63% of 4,600 active; S. cerevisiae tim10 strain growth, BacTiter-Glo luminescence, 24 h; shares compounds with TIM10 inh; AID 463215, 2010;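 active = inhibition of yeast growth at or above a set limit in either of two replicates at 10 µM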;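 also: this counterscreen used the strain with wild-type TIM10; 0% = yeast with DMSO and 100% = medium wells lacking yeast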
tim23-1 confirm = tim23-1 mutant yeast growth inhibitors, confirmation, luminescence, single concentration; 83% of 4,400 active; shares compounds with tim23-1 inh; inhibition, % at 20 µM; AID 463218, 2010; S. cerevisiae tim23-1 growth, BacTiter-Glo luminescence, 24 h;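 active = inhibition above about 39% in either of two replicate wells at 20 µM, limit read from the data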;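 also: temperature-sensitive tim23-1 mutant grown at 25 °C; 0% = DMSO wells with yeast and 100% = medium wells without yeast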
The depositor's hits bear a star; . = not tested or not shown. In the library only some 4.2% were active in any assay of this set; here they are far more common.

SMILES	NLRP3 yeast inh	tim10-1 inh	TIM10 inh	tim23-1 inh	PfHsp90 yeast 2	NALP1 yeast inh	tim10-1 confirm	tim23-1 confirm	others
Cc1ccc(N2CCN(C3=NC(=O)C(Cc4ccccc4)S3)CC2)cc1 (centres undefined)	14	-12	3	37	-14	24	.	.
Cc1ccc(S(=O)(=O)n2[nH]c(=O)cc2N)cc1	6	-3	2	10	-6	-1	.	.
O=C(OCC(=O)N1CCCCCC1)c1ccccc1Br	-1	8	11	23	16	.	.	.
O=C(OCn1ncc(Cl)c(Cl)c1=O)c1cccc(C(F)(F)F)c1	-4	72*	53*	74*	99*	-6	72*	72*	TIM10 conf=39*
CN1/C(=C/C2CC(=O)N(c3ccc([N+](=O)[O-])cc3)C2=O)C(C)(C)c2ccccc21 (centres undefined)	0	66*	51*	51*	-2	15	62*	66*	TIM10 conf=42*
COc1ccc(OCC(=O)O/N=C(\N)c2ccc(OC)cc2)cc1	43	4	4	13	11	28	.	.
COc1ccc(/C=C/C(=O)OCC(=O)NC2CCCC2)cc1	2	2	13	20	.	.	.	.
Cc1ccc(-c2nc3s/c(=C\c4ccco4)c(=O)n3n2)cc1	-1	8	9	32	-23	6	.	.
N/C(=N\OC(=O)c1ccc2c(c1)OCO2)c1cccc(Br)c1	15	68*	92*	78*	.	-1	48*	88*	TIM10 conf=96*
COc1cccc(/C=C2\SC(=S)N(CCCC(=O)N3CCCCC3CCO)C2=O)c1 (centres undefined)	10	50*	19	52*	-40	-3	20	55*
Cc1cccc(C)c1NC(=O)CN1C(=O)COc2ccccc21	17	11	1	-1	-15	-11	.	.
CCOc1ccc(CCNC(=O)C2CCN(c3nnc(-n4cccc4)s3)CC2)cc1OCC	9	28	3	25	-20	0	.	.
N#C/C(=C\c1cccnc1)C(=O)Nc1cccc2ccccc12	11	61*	60*	77*	21	12	58*	78*	TIM10 conf=73*
CC(C)c1cc(=O)[nH]c(N2CCN(Cc3ccc4c(c3)OCO4)CC2)n1	11	-1	-3	-7	22	-14	.	.
CCn1c(SCC(=O)NNC(=S)Nc2ccc(C)cc2)nnc1-c1ccc(Cl)cc1	18	22	6	3	-20	12	.	.
Cc1cccc(/C(N)=N/OC(=O)CCCc2ccccc2)c1	21	61*	53*	59*	-10	0	57*	59*	TIM10 conf=45*
Cc1ccc2nc(/C(C#N)=C/c3ccc(-c4ccccc4C(=O)O)o3)[nH]c2c1	11	9	2	14	-7	13	.	.
O=C(NCc1ccccc1CN1CCCC1)c1cccc(N2CCCC2=O)c1	-8	-5	2	1	-3	.	.	.
O=C(Nc1ccc2ccccc2c1)c1cccnc1	27	5	18	2	14	-2	.	.
Cc1cc(C)c2[nH]c(=O)c(CN(Cc3nnnn3C3CCCC3)C3CCCCC3)cc2c1	.	.	.	.	13	-6	.	.
C/C(=N\Nc1ccc(C)c(Cl)c1)c1cccnc1	10	10	-9	35	-11	1	.	.
S=c1[nH]ncn1/N=C/c1cccc(Oc2ccccc2)c1	36	61*	52*	56*	-13	-10	46*	56*	TIM10 conf=0
COc1ccc(C2/C=C\CN(C(=O)Nc3ccc(C(F)(F)F)cc3)CC(=O)N2Cc2ccc(F)cc2)cc1 (centres undefined)	20	49*	47*	53*	9	5	38*	48*	TIM10 conf=27
N#C/C(=C\c1cccnc1)C(=O)Nc1ccc(Cl)cc1	14	61*	61*	76*	25	9	26	66*	TIM10 conf=38*
COc1ccccc1NC(=O)CCCC(=O)OCC(=O)c1ccc(F)cc1	7	25	6	12	11	5	.	.
SMILES	NLRP3 yeast inh	tim10-1 inh	TIM10 inh	tim23-1 inh	PfHsp90 yeast 2	NALP1 yeast inh	tim10-1 confirm	tim23-1 confirm	others
O=C(ONC1=NCCCCC1)c1c(F)cccc1F	7	51*	44*	53*	-49	36	45*	59*	TIM10 conf=33*
COc1ccc(C(=O)ON=C2CCN(c3ccc([N+](=O)[O-])cc3)CC2)cc1	22	58*	64*	54*	-29	15	48*	71*	TIM10 conf=65*
Cc1c2c(nc3ccccc13)CC(C)(C)CC2=O	11	6	-6	24	6	2	.	.
O=C(OCn1ncc(Br)c(Br)c1=O)c1ccccc1Cl	-27	58*	77*	73*	90*	7	50*	23	TIM10 conf=-9
CCn1c(Cn2nnc(-c3ccccc3)n2)nnc1SCC(=O)N1CCOCC1	15	4	8	8	6	-1	.	.
CC(C)(C)N(Cc1ccccc1)C(=O)COC(=O)c1ccc([N+](=O)[O-])o1	24	45*	27	53*	-26	.	31	46*
O=[N+]([O-])c1ccc(NC(=S)N2CCc3ccccc32)cc1	31	49*	35	54*	-8	2	42*	49*
O=C(Nc1ccc(N2CCOCC2)cc1)c1ccc([N+](=O)[O-])o1	8	55*	26	55*	-67	-2	29	58*
COc1ccccc1N1CCN(C(=O)c2ccc3c(Cl)c4c(nc3c2)CCCC4)CC1	10	53*	31	56*	-24	42	36*	57*
O=[N+]([O-])c1ccc(C=Nc2ccc(Cl)c([N+](=O)[O-])c2)s1	9	65*	85*	51*	106*	11	71*	77*	TIM10 conf=88*
CC(OC(=O)c1cc(-c2cccnc2)nc2ccccc12)C(=O)Nc1ccc2ccccc2c1 (centres undefined)	18	36	14	14	-16	35	.	.
N/C(=N\OC(=O)c1cccs1)c1ccccc1	5	65*	70*	71*	-20	36	63*	67*	TIM10 conf=36*

Screening data (PubChem BioAssay)
